# Measurements published in the supplement of paper PMC3545927.
# Some of the results follow. The hit rate among all sequences tested is not known here.
# Target: furin, P09958
# Assay: furin cleavage Z-score vs untreated control; higher = more cleavage, active = 3.5 or more, inactive = 1 or less, 8 variable residues between constant flanks
# Outline: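 Peptides 8 residues long, fused to a cDNA oligonucleotide, were fixed to magnetic beads by the N-terminus and exposed to purified furin. The 0.01 ml reactions contained 50 mM HEPES pH 7.5 with CaCl2 and NaCl at 1:10 enzyme:substrate and ran 7.5, 15 or 30 min. For the cleavage Z-score, log counts of sequenced released DNA were compared with furin-free reactions, lowess-adjusted and scaled by median absolute deviation.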
# furin, P09958, sequence (P09958 whole entry): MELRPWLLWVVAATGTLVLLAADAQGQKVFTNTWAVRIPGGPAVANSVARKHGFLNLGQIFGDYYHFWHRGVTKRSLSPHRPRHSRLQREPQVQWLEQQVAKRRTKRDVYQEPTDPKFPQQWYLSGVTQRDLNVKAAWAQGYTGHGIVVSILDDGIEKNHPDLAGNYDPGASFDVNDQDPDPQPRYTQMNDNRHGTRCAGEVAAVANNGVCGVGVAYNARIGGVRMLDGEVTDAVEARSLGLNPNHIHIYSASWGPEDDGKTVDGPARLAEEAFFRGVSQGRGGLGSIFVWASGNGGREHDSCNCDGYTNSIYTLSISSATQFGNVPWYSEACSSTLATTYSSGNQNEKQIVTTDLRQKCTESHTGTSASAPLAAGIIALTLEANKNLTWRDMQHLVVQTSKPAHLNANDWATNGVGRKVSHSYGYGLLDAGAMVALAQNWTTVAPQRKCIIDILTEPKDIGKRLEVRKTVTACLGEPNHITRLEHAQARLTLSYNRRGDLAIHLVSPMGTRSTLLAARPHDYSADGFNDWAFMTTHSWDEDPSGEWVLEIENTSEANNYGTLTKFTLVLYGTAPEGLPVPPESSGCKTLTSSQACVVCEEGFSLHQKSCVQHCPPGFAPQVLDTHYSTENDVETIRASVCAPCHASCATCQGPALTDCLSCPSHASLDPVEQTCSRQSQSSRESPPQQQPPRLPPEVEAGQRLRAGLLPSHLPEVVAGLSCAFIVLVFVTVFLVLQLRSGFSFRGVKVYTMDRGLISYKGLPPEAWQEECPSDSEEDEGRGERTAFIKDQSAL
Sequence,furin cleavage Z-score (7.5 min),furin cleavage Z-score (15 min),furin cleavage Z-score (30 min)
CALLLLLALPAGNASASA [HC559],-0.496 (inactive),-0.0246 (inactive),-1.1 (inactive)
CATDPCSGSWAGNASASA [HC1851],-1.13 (inactive),-1.19 (inactive),-1.08 (inactive)
CAAILDMIAGAGNASASA [HC332],0.577 (inactive),0.516 (inactive),-0.84 (inactive)
CASKAHGIDPAGNASASA [HC795],-1.17 (inactive),-1.03 (inactive),1.13
CASKSLSKRSAGNASASA [FS-721],8.05 (active),10.1 (active),6.73 (active)
CATVPCSGSWAGNASASA [HC1850],-0.242 (inactive),-1.82 (inactive),-1.24 (inactive)
CAPPDSDAESAGNASASA [HC1349],-1.81 (inactive),-1.84 (inactive),-0.313 (inactive)
CARKRREAESAGNASASA [FS-2972],12 (active),12.2 (active),8.7 (active)
CARKDRRKKGAGNASASA [FS-2035],0.369 (inactive),0.879 (inactive),1.04
CARKRRSIRYAGNASASA [FS-2975],8.7 (active),10.2 (active),9.27 (active)
CATDALMTGYAGNASASA [HC879],0.343 (inactive),0.0305 (inactive),0.976 (inactive)
CARKRRGTKGAGNASASA [FS-1959],8.4 (active),9.53 (active),8.24 (active)
CARKRRGTGYAGNASASA [FS-2565],9.5 (active),11.3 (active),9.57 (active)
CARKRRIVSGAGNASASA [FS-2348],-0.706 (inactive),0.0646 (inactive),-1.35 (inactive)
CARHYRPTGYAGNASASA [FS-2682],-1.08 (inactive),-0.433 (inactive),-0.26 (inactive)
CAVVCESMSYAGNASASA [HC93],1.27,1.17,0.112 (inactive)
CAGLPVCQDHAGNASASA [HC934],-1.12 (inactive),-0.715 (inactive),-0.789 (inactive)
CAMEECSQHVAGNASASA [HC1770],0.37 (inactive),-0.816 (inactive),0.885 (inactive)
CAGLAGAAIGAGNASASA [HC1077],0.0949 (inactive),-0.583 (inactive),-1.05 (inactive)
CATTPCSGSRAGNASASA [HC1933],-1.1 (inactive),1.02,0.7 (inactive)
CAEWVVCCSMAGNASASA [HC2128],-0.594 (inactive),0.0553 (inactive),0.122 (inactive)
CANKRRGGTAAGNASASA [WN5],-0.513 (inactive),-0.365 (inactive),0.516 (inactive)

Sequence,furin cleavage Z-score (7.5 min),furin cleavage Z-score (15 min),furin cleavage Z-score (30 min)
CARKRRTGFGAGNASASA [FS-2978],-1.31 (inactive),1.08,1.25
CARKRRCSLSAGNASASA [FS-1829],4.81 (active),7.32 (active),6.54 (active)
CARKRRGGPSAGNASASA [FS-2564],3.55 (active),5.66 (active),4.4 (active)
CARKHPDATYAGNASASA [HC454],-0.794 (inactive),-0.15 (inactive),-3 (inactive)
CARKRRTATYAGNASASA [FS-2977],4.55 (active),6.85 (active),6.75 (active)
CATDVVCCSMAGNASASA [HC2118],1.2,0.0514 (inactive),-0.681 (inactive)
CAFIPVENLEAGNASASA [HC758],-2.14 (inactive),-0.887 (inactive),-1.28 (inactive)
CAMEECSVHLAGNASASA [HC1730],-0.159 (inactive),-0.406 (inactive),0.608 (inactive)
CAEPRRSRRKAGNASASA [FS-23],3.35,6.04 (active),5.36 (active)
CAEPHRRRRKAGNASASA [FS-415],4.43 (active),5.99 (active),6.78 (active)
CAMDYRGRRKAGNASASA [FS-1544],-0.964 (inactive),-0.642 (inactive),0.39 (inactive)
CAEPLRKKKKAGNASASA [FS-1320],-0.899 (inactive),-0.615 (inactive),-0.879 (inactive)
CACRRRRRRKAGNASASA [FS-583],7.53 (active),8.14 (active),6.13 (active)
CARRRRKQRKAGNASASA [FS-2791],2.34,4.43 (active),4.61 (active)
CARQGRSGQKAGNASASA [FS-2063],-0.381 (inactive),0.885 (inactive),-0.813 (inactive)
CAVYHGAGTRAGNASASA [HC701],-1.21 (inactive),-0.779 (inactive),-0.813 (inactive)
CALLMCAVHPAGNASASA [HC598],-0.584 (inactive),-1.05 (inactive),-0.438 (inactive)
CALERRSVYTAGNASASA [FS-1986],-0.7 (inactive),0.537 (inactive),-0.997 (inactive)
CAKTPCSGSWAGNASASA [HC1834],-1.42 (inactive),-1.89 (inactive),-1.1 (inactive)
CAQREVPCHRAGNASASA [HC2442],1.83,1.74,0.0102 (inactive)
CALMRRRRRKAGNASASA [FS-1599],8.11 (active),10.6 (active),8.59 (active)
CAWTVYHGAGAGNASASA [HC700],-0.0993 (inactive),1.58,1.31
